Reference: article PMC5540273 (PLoS ONE, 2017)

test system: STK36; settings: concentration: 1 μM, replicates: in singlicate; n = 1
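Note: KINOMEscan kinase panel screen.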

| Structure (SMILES) | %Inh [%] |
| --- | --- |
| COCCNC(=O)c1ccc(-c2cc(C(=O)NC3CC3)cc(F)c2C)cc1 [GW868318] | 2 |
| COC(=O)Nc1nc2cc(Oc3ccc(NC(=O)Nc4cc(F)ccc4F)cc3)ccc2[nH]1.Cl [GW701424] | 0 |
| O=C(c1ccc(-c2cc(-c3c[nH]nc3-c3ccccn3)ccn2)cc1)N1CCOCC1 [GW812171] | 2 |
| NS(=O)(=O)c1cccc(-c2ccc3nccc(-c4cccc(S(N)(=O)=O)c4)c3c2)c1 [GW867253] | 0 |
| CN1c2ccc(CNc3ccc(F)cc3)cc2-c2c(cnn2C)S1(=O)=O | 0 |
| O=c1cc(N2CCOCC2)nc2n(Cc3cccc(C(F)(F)F)c3)ccn12 [GSK2297543] | 0 |
| Nc1nccc(-c2c(-c3ccc(F)cc3)ncn2C2CCN(CC(F)(F)F)CC2)n1 [SB-236560] | 26 |
| O=c1cc(N2CCOCC2)nc2n(Cc3cccc(Cl)c3Cl)c(C3CC3)nn12 [GSK2358994] | 3 |
| Fc1ccc(-c2ncn(CCCN3CCOCC3)c2-c2ccccn2)cc1 [SB-211742] | 0 |
| CC(C)Oc1ccc2c(-c3ccnc(Nc4ccc(N5CCN(C)CC5)cc4)n3)cnn2n1 [GW696155] | 70 |
| COc1ccc(COc2cc(-n3cnc4ccccc43)sc2C(N)=O)cc1 [GSK1024304] | 0 |
| C[C@@H](Oc1cc(-n2cnc3ccc(NC(=O)NC(C)(C)C)cc32)sc1C(N)=O)c1ccccc1Cl [GSK346294] | 0 |
| Cl.Nc1ncnc2occ(-c3ccc(NC(=O)Nc4cc(C(F)(F)F)ccc4F)cc3)c12 [SB-707548] | 0 |
| COc1cc2c(cc1OCCN1CCN(C)CC1)ncc1c3ccc(C#N)cc3[nH]c21 | 0 |
| O=C(NCCNc1ccnc(Nc2ccc(F)cc2)n1)Nc1ccccc1F [GSK1379880] | 48 |
| O=C(NCCNc1ccnc(Nc2ccc(F)cc2)n1)c1cc2ccccc2s1 [GSK1379874] | 0 |
| COc1cc2ncn(-c3cc(OCc4sccc4Cl)c(C(N)=O)s3)c2cc1OC [GSK448459] | 0 |
| Cc1cccc(-c2nc(-c3ccc(S(C)(=O)=O)cc3)sc2-c2ccncc2)c1 | 30 |
| CCc1nc(-c2cccc(C)c2)c(-c2ccnc(NCc3ccccc3)c2)s1 | 0 |
| c1ccc(-c2cc(-c3c[nH]nc3-c3ccccn3)ccn2)cc1 [GW576604] | 0 |
| COc1cc(Nc2nccc(N3CCC(NC(=O)c4cccc(NC(C)=O)c4)C3)n2)cc(OC)c1OC (centres unmarked) [GSK1379754] | 0 |
| Cn1ccc2ncnc(Oc3ccc(NC(=O)Nc4ccncc4)c(Cl)c3)c21 | 5 |
| Cl.Oc1cccc(Nc2ccnc3cc(-c4ccncc4)ccc23)c1 [GW494601] | 0 |
